The values that follow come from PubChem BioAssay (Tox21).

A short description of experiment [1]: qHTS assay to identify small molecule antagonists of the thyroid receptor (TR) signaling pathway - cell viability counter screen (AID 743064). Further: nearly all actives have a fitted effect of over 50% in size. Further: potency means the concentration at half of the fitted maximal effect. In outline:
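Rat GH3 pituitary tumor cells stably expressing two TR response elements driving luciferase were plated, rested 4 h, then dosed with library compounds and T3 (1 nM final). After 23.5 h at 37 °C, CellTiter-Fluor was added for 30 min and fluorescence recorded.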
A general note: Quantitative high-throughput screening tests each substance at several concentrations.

A short description of experiment [2]: qHTS assay to identify small molecule antagonists of the thyroid receptor (TR) signaling pathway (AID 743065). Further: series mostly up to about 70 µM; nearly all actives have a fitted effect of over 55% in size. In outline: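 GH3.TRE-Luc rat pituitary cells carrying two TR response elements driving luciferase were plated for 4 h, given compound plus 1 nM T3 (final), and incubated 23.5 h at 37 C. ONE-Glo luminescence measured reporter inhibition; CellTiter-Fluor fluorescence tracked cytotoxicity.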

Experiment [3] concerns thyroid hormone receptor (rat, GH3 cells). Kind of experiment: qHTS assay to identify small molecule agonists of the thyroid receptor (TR) signaling pathway (AID 743066; calls by dose curve; further: potency means the concentration at half of the fitted maximal effect).
For experiment [4], the target named is Estrogen receptor (Homo sapiens) (UniProt P03372). In words: qHTS assay to identify small molecule antagonists of the estrogen receptor alpha (ER-alpha) signaling pathway (AID 743069; active means well fitted curve in the direction sought with a large enough effect in the signal ratio in the repeat runs, not every such curve was filed as active; inconclusive means weak or mixed curves, or effect the other way; inactive means no such curve, though single readings can be large or run the other way; the % refers to the signal ratio; further: potency means the concentration at half of the fitted maximal effect). A digest of the protocol: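 Screening used a UAS-driven beta-lactamase reporter integrated into HEK293 cells expressing ER-alpha, stimulated with 17beta-estradiol alongside test compounds over 18 hr at 37C; signal came from LiveBLAzer B/G FRET fluorescence.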

A short description of experiment [5]: qHTS assay to identify small molecule antagonists of the estrogen receptor alpha (ER-alpha) signaling pathway - cell viability counter screen (AID 743074; calls by dose curve; further: nearly all actives have a fitted effect of over 45% in size).
Experiment [6] deals with Estrogen receptor (Homo sapiens) (UniProt P03372). In words: qHTS assay to identify small molecule agonists of the estrogen receptor alpha (ER-alpha) signaling pathway (AID 743075; calls by dose curve; further: potency means the concentration at half of the fitted maximal effect).
For experiment [7] the target is unchanged. In words: qHTS assay to identify small molecule agonists of the estrogen receptor alpha (ER-alpha) signaling pathway using the BG1 cell line (AID 743079). Further: nearly all actives have a fitted effect of over 20% in size. Further: potency means the concentration at half of the fitted maximal effect.
Experiment [8] in a line: qHTS assay to identify small molecule antagonists of the estrogen receptor alpha (ER-alpha) signaling pathway using the BG1 cell line (AID 743080; calls by dose curve;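 further: BG1 cells stimulated with 17beta-estradiol alongside compound; nearly all actives have a fitted effect of over 25% in size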; further: potency means the concentration at half of the fitted maximal effect). In outline: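 After 5 days in phenol-red-free 10% charcoal-stripped FBS medium, BG1-Luc-4E2 cells were seeded, left 24 h at 37 C, co-treated with compounds and 17beta-estradiol for 21.5 h, then assayed for viability and luciferase.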

Experiment [9] in a line: qHTS assay to identify small molecule antagonists of the estrogen receptor alpha (ER-alpha) signaling pathway using the BG1 cell line - cell viability counter screen (AID 743081).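 Further: compound given together with 17beta-estradiol as the ER stimulus; nearly all actives have a fitted effect of over 45% in size.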 Further: potency means the concentration at half of the fitted maximal effect.
A further experiment addresses Aromatase (Homo sapiens) (UniProt P11511). In words: qHTS assay to identify aromatase inhibitors (AID 743083). Further: series mostly up to about 70 µM; nearly all actives have a fitted effect of over 55% in size.

Values joined by “and” are separate entries in the source; they are usually repeats but may differ in a detail not shown here. Equal entries are not always repeated. A structure can be active in one record and inactive in another. Active and inactive are the calls of the source. Unless noted, the call rests on the fitted dose curve; in most records, active means well fitted curve in the direction sought with a large enough effect in the repeat runs; inconclusive means weak or mixed curves; inactive means no such curve, though single readings can be large; an effect the other way counts as inactive or inconclusive.

Estrogen receptor (Homo sapiens), sequence (P03372 whole entry, looked up): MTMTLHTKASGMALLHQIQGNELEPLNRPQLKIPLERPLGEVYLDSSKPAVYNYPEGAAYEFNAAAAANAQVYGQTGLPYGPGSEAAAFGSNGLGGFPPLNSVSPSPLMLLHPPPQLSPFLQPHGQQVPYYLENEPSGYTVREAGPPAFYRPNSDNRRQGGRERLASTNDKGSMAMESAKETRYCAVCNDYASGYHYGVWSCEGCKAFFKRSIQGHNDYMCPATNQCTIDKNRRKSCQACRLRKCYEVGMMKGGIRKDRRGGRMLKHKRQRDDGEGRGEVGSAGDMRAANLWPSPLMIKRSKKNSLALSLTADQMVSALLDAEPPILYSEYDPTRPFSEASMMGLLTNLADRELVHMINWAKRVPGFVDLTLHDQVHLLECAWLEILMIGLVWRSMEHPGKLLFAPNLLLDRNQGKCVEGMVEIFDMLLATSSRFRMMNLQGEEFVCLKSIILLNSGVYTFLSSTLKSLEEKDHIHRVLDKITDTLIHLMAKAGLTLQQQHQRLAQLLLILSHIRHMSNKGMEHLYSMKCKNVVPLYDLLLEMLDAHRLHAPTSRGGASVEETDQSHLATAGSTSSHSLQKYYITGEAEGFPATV
Aromatase (Homo sapiens), sequence (P11511 whole entry, looked up): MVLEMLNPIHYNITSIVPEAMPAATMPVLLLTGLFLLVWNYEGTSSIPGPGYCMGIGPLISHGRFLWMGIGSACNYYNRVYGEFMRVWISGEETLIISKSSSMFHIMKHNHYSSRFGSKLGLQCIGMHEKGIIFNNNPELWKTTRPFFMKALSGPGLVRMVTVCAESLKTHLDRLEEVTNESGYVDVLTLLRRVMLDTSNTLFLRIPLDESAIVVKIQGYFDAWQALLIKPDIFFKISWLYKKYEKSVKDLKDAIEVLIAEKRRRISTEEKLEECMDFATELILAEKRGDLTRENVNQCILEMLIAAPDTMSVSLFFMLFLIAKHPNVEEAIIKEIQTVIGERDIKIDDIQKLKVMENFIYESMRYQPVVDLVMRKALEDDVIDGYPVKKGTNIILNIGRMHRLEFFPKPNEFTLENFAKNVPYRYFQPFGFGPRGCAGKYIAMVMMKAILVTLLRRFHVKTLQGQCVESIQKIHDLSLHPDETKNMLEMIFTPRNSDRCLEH

On to `COC(=O)c1ccc(C)cc1`, for which the Potency result in experiment [1], in [2], in [3], in experiment [4], in [5] and in experiment [6] was “inactive” throughout. Also, the Potency entry (in [7]; in experiment [8]; in experiment [9]; with Aromatase (Homo sapiens)) was “inactive” in each case.
In the case of `CC(=O)OC(C)C`, the Potency result in experiment [1], in experiment [2], in experiment [3], in experiment [4], in experiment [5] and in experiment [6] was “inactive” throughout. Besides, the Potency entry (in experiment [8]; in experiment [9]; with Aromatase (Homo sapiens)) was “inactive” each time.
Turning to `COC(=O)CC(=O)OC`, the Potency result in experiment [1], in [2], in experiment [3], in experiment [4], in [5] and in experiment [6] was “inactive” throughout. In addition, the Potency result (in experiment [7]; in experiment [8]; in experiment [9]; with Aromatase (Homo sapiens)) was “inactive” in each case.
Turning to `c1ccc2ncccc2c1`, the Potency entry in experiment [1], in experiment [2], in experiment [3], in experiment [4], in [6] and in experiment [7] was “inactive” in each case. The Potency entry (in [8]; in [9]; in the experiment with Aromatase (Homo sapiens)) was “inactive” each time.
As for `[Na+]`, the Potency entry in experiment [1], in experiment [2], in experiment [3], in [4], in [5] and in experiment [6] was “inactive” in each case. In addition, the Potency entry (in [7]; in experiment [8]; in experiment [9]; in the experiment with Aromatase (Homo sapiens)) was “inactive” each time.
Regarding `Cc1ccc(C(C)(C)C)cc1`, the Potency result in experiment [1], in [2], in experiment [3], in [4], in [5] and in experiment [6] was “inactive” throughout. Also, the Potency entry (in experiment [7]; in experiment [8]; in experiment [9]; with Aromatase (Homo sapiens)) was “inactive” each time.
Take `NCCS(=O)(=O)O`: in [1], the Potency result was “inactive and 28.4 µM (active)”. For the same molecule, the Potency result in [2], in experiment [3], in experiment [4], in [5], in experiment [6] and in [7] was “inactive” each time. Moreover, the Potency result (in [8]; in experiment [9]; in the experiment with Aromatase (Homo sapiens)) was “inactive” throughout.
Regarding `C=CCNCC=C`, the Potency entry in [1], in [2], in [3], in experiment [4], in experiment [5] and in [6] was “inactive” throughout. Moreover, the Potency entry (in [7]; in experiment [8]; in [9]; in the experiment with Aromatase (Homo sapiens)) was “inactive” in each case.
For the molecule `Nc1cc(Cl)c(N)c(Cl)c1`, the Potency entry in [1], in experiment [2], in experiment [3], in experiment [4], in experiment [5] and in [6] was “inactive” each time. The Potency entry (in experiment [7]; in experiment [9]; in the experiment with Aromatase (Homo sapiens)) was “inactive” throughout. Besides, the Potency in experiment [8] is 34.1 µM (active) and inactive.
As to `CCCCCCC(C)O` (stereo not drawn), the Potency result in experiment [1], in experiment [2], in experiment [4], in [5], in experiment [6] and in experiment [7] was “inactive” each time. Also, the Potency entry (in experiment [8]; in experiment [9]; with Aromatase (Homo sapiens)) was “inactive” each time. Moreover, the Potency in experiment [3] is 55.6 µM (active) and inactive.
On to `ClC/C=C/CCl`, for which the Potency entry in [1], in experiment [2], in experiment [3], in [4], in experiment [5] and in experiment [6] was “inactive” throughout. Also, the Potency entry (in [7]; in experiment [8]; in experiment [9]; with Aromatase (Homo sapiens)) was “inactive” in each case.
With `Cc1ccc(N)c([N+](=O)[O-])c1`, the Potency result in experiment [1], in experiment [2], in experiment [3], in experiment [4], in [5] and in [6] was “inactive” each time. Besides, the Potency entry (in experiment [8]; in [9]; in the experiment with Aromatase (Homo sapiens)) was “inactive” throughout. Also, in [7], the Potency was 38.1 µM (active) and inactive.
As for `O=C1CCc2ccccc2O1`, the Potency entry in [1], in [2], in experiment [3], in experiment [4], in experiment [5] and in experiment [6] was “inactive” in each case. In addition, the Potency result (in experiment [7]; in experiment [8]; in experiment [9]; with Aromatase (Homo sapiens)) was “inactive” throughout.
In the case of `C=C[Si](OCCOC)(OCCOC)OCCOC`, the Potency entry in experiment [1], in [2], in experiment [3], in experiment [4], in experiment [5] and in experiment [6] was “inactive” throughout. Further, the Potency entry (in [7]; in experiment [8]; in [9]; with Aromatase (Homo sapiens)) was “inactive” each time.
In the case of `CC(=O)Oc1ccc(C(c2ccc(OC(C)=O)cc2)c2ccccn2)cc1`, the Potency result (in [1]; in [2]; in experiment [3]; in experiment [5]; with Aromatase (Homo sapiens)) was “inactive” throughout. The Potency is 19 µM [inconclusive] (active) and 24.4 µM [inconclusive] (active) in experiment [4]; 3.01 µM [activator] (active) in experiment [6]; 2.11 µM (active) and 1.92 µM (active) in [9].
As for `[O-]/[N+](=N\O)c1ccccc1`, the Potency entry (in experiment [1]; in [2]; in [3]; in experiment [4]; in [9]; with Aromatase (Homo sapiens)) was “inactive” each time. Besides, the Potency entry was “inactive and 55 µM [activator] (active)” in [6]; 61.1 µM (active) in experiment [7].
As for `COc1cc([C@H]2Oc3cc([C@H]4Oc5cc(O)cc(O)c5C(=O)[C@@H]4O)ccc3O[C@@H]2CO)ccc1O`, the Potency entry in [1], in experiment [2], in [3], in experiment [5], in experiment [6] and in experiment [7] was “inactive” throughout. Further, the Potency entry (in experiment [8]; in experiment [9]; in the experiment with Aromatase (Homo sapiens)) was “inactive” throughout.
